MEKK2mut PB1 HTS: signal of MEK5 binding to mutant human MEKK2 PB1 domain; bead flow cytometry, Alexa488-MEK5 binding to MEKK2 mutant; percent response, % at 10 µM; 290,000 tested, 0.35% active; AID 1530; in the data active = percent response above about 24%, passing the limit was not always enough
CRFBP-R2 agonist: CRF-BP/CRF-R2 complex agonism; activation, % at 13.2 µM; 350,000 tested, 0.46% active; HEK293 CRF-R2/CRF-BP, calcium dye fluorescence (FLIPR); percent of saturating CRF peptide response;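 active = activation of at least 50%, plus an integration ratio under a set limit after plate pattern correction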;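 also: plate controls were neutral control wells without compound for no effect and CRF at EC100 for full effect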
MEKK3 PB1 HTS: modulators (inhibitors or enhancers) of MEK5 binding to human MEKK3 PB1 domain; 290,000 tested, 1.4% active; AID 1529; binding response (% of control), % at 10 µM; Q99759; bead-based flow cytometry, Alexa488-MEK5 binding to MEKK3; actives lie on both sides; 0 = blocked by unlabeled MEK5, 100 = vehicle;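 active = binding response more than 3 SD above or below the average of its plate-row segment, actives on both sides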;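 also: Alexa488 bead fluorescence after subtracting the streptavidin-only scavenger bead signal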
MEKK2wt PB1 HTS: raises or lowers MEK5 binding to wildtype human MEKK2 PB1 domain | AID 1531 | Q9Y2U5 | bead flow cytometry, Alexa488-MEK5 binding to MEKK2 WT; actives lie on both sides | binding response (% of control), % at 10 µM | 290,000 tested, 1.1% active; in the data active = binding response below about 67% or above about 130%
CRFR2-BP antag: antagonists of CRF-binding protein/CRF-R2 receptor complex; HEK293 CRF-R2/CRF-BP, CRF-induced calcium fluorescence; inhibition, % at 11.8 µM; 350,000 tested, 0.59% active;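 active = inhibition of the ligand-induced calcium signal above about 50% at the single tested concentration, limit read from the data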
ABCB6 inh 2: blocks the human ABCB6 transporter. fluorescence ratio to DMSO, % at 10 µM. K562-ABCB6 porphyrin accumulation, flow cytometry, 1 h; stronger effect = lower value. 360,000 tested, 0.19% active;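 active = fluorescence ratio to DMSO below 75%, the collection mean minus 3 SD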;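 also: signal is porphyrin accumulated inside mitochondria; 100% equals median channel fluorescence of DMSO control wells; lower ratio means ABCB6 inhibition with less porphyrin fluorescence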
MEKK2wt confirm: raises or lowers MEK5 binding to wildtype human MEKK2, retest; bead flow cytometry, Alexa488-MEK5 binding to MEKK2 WT; actives lie on both sides; shares compounds with MEKK3 PB1 HTS; AID 1892; binding response (% of control), % at 10 µM; 5,900 tested, 2.4% active; in the data active = binding response below about 16% or above about 210%; inactive = in between
MEKK2mut-MEK5: signal of MEK5 binding to mutant human MEKK2, retest | shares compounds with MEKK3 PB1 HTS | bead flow cytometry, Alexa488-MEK5 binding to MEKK2 mutant | percent response, % at 10 µM | 5,900 tested, 2% active | AID 1893; in the data active = percent response mostly above about 71%, no sharp cut-off; inactive = mostly below about 38%;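 also: higher means compound restores mutant binding toward wildtype level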
MEKK3 confirm: MEKK3-MEK5 PB1 inhibition, single concentration confirmation | shares compounds with MEKK3 PB1 HTS | bead flow cytometry, Alexa488-MEK5 binding to MEKK3; stronger effect = lower value | binding response (% of control), % at 10 µM | 5,900 tested, 1.8% active | AID 1894;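 active = binding response below 72% of control, or above a set upper limit, though filed actives all read lower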;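 also: 100% = DMSO only wells and 0% = binding blocked by excess unlabeled MEK5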
* = called active by the depositor; [ ] = dose if it differs, or a comment. Shown are actives, neighbours in structure and some others; about 2.9% of the full set was active somewhere.

What do the screens show for `O=C(C[n+]1cccc2ccccc21)c1ccccc1`?
MEKK2mut PB1 HTS: -4; CRFBP-R2 agonist: 15; MEKK3 PB1 HTS: 98; MEKK2wt PB1 HTS: 93; CRFR2-BP antag: -4; ABCB6 inh 2: 408

How did Clc1ccc(SCCn2ccnc2)cc1 do in these assays?
MEKK2mut PB1 HTS: -12; CRFBP-R2 agonist: 0; MEKK3 PB1 HTS: 70*[inhibitor]; MEKK2wt PB1 HTS: 84; CRFR2-BP antag: 14; ABCB6 inh 2: 113; MEKK2wt confirm: 96; MEKK2mut-MEK5: 4; MEKK3 confirm: 98

Results for Cc1ccc(C)c(NC(=O)Cn2ccn(-c3ccc4c(c3)OCO4)c(=O)c2=O)c1 ?
CRFBP-R2 agonist: 0; CRFR2-BP antag: 4; ABCB6 inh 2: 99

Results for O=C(CCCn1c(=O)c2ccccc2n(Cc2cccc(F)c2)c1=O)NC1CCN(Cc2ccccc2)CC1 ?
MEKK2mut PB1 HTS: 3; MEKK3 PB1 HTS: 102; MEKK2wt PB1 HTS: 107

What do the screens show for `O=C(Nc1cccc(-c2cccc(F)c2)c1)C1CCN(C2CCC2)CC1`?
MEKK2mut PB1 HTS: 17; CRFBP-R2 agonist: 4; MEKK3 PB1 HTS: 103; MEKK2wt PB1 HTS: 146*; CRFR2-BP antag: -29; ABCB6 inh 2: 102; MEKK2wt confirm: 134; MEKK2mut-MEK5: 26; MEKK3 confirm: 103

How did COc1ccc(NC(=O)N2CCCC2C(=O)NCc2ccc(C)cc2)cc1 (stereo not drawn) do in these assays?
MEKK2mut PB1 HTS: 62*; CRFBP-R2 agonist: -1; MEKK3 PB1 HTS: 73*[inhibitor]; MEKK2wt PB1 HTS: 114; CRFR2-BP antag: 0; ABCB6 inh 2: 103; MEKK2wt confirm: 101; MEKK2mut-MEK5: 0; MEKK3 confirm: 104

How did CCN(CC)CCNC(=O)CS(=O)Cc1nc(-c2ccc(C)cc2)oc1C (stereo not drawn) do in these assays?
MEKK2mut PB1 HTS: -2; CRFBP-R2 agonist: 0; MEKK3 PB1 HTS: 97; MEKK2wt PB1 HTS: 100; CRFR2-BP antag: -11; ABCB6 inh 2: 98

How did CC1=CC(C)(C)n2c(O)c(N=N)c3c(C)c(C)cc1c32 do in these assays?
MEKK2mut PB1 HTS: -26; CRFBP-R2 agonist: 3; MEKK3 PB1 HTS: 75; MEKK2wt PB1 HTS: 81; CRFR2-BP antag: -13; ABCB6 inh 2: 91

How did CCC(C)n1c(=S)[nH]c2ccccc2c1=O (stereo not drawn) do in these assays?
MEKK2mut PB1 HTS: -12; CRFBP-R2 agonist: 0; MEKK3 PB1 HTS: 96; MEKK2wt PB1 HTS: 91; CRFR2-BP antag: -30; ABCB6 inh 2: 103

How did COc1cc(/C=C2\SC(=S)N(CC(=O)Nc3ccc(O)cc3)C2=O)cc(OC)c1OC do in these assays?
MEKK2mut PB1 HTS: 90*; CRFBP-R2 agonist: 1; MEKK3 PB1 HTS: 67*[inhibitor]; MEKK2wt PB1 HTS: 51; CRFR2-BP antag: -2; ABCB6 inh 2: 92; MEKK2wt confirm: 87; MEKK2mut-MEK5: -12; MEKK3 confirm: 97

Results for CCN1CCN(c2ccc(NC(=O)c3cccc(OCc4ccccc4)c3)cc2)CC1 ?
MEKK2mut PB1 HTS: 34; CRFBP-R2 agonist: 3; MEKK3 PB1 HTS: 100; MEKK2wt PB1 HTS: 171*; CRFR2-BP antag: -9; ABCB6 inh 2: 97; MEKK2wt confirm: 147; MEKK2mut-MEK5: 27; MEKK3 confirm: 106

How did COc1cccc(NC(=S)N2CCN(c3ccc([N+](=O)[O-])cc3)CC2)c1 do in these assays?
MEKK2mut PB1 HTS: -16; CRFBP-R2 agonist: -1; MEKK3 PB1 HTS: 60*[inhibitor]; MEKK2wt PB1 HTS: 60*[inhibitor]; CRFR2-BP antag: 35; ABCB6 inh 2: 105; MEKK2wt confirm: 99; MEKK2mut-MEK5: -2; MEKK3 confirm: 100

Compound activity as filed in PubChem.
